Consider 40 compounds from PubChem BioAssay (NCATS).

SMILES strings stand for the structures. Records with an inconclusive call do not appear. A number with no mark means an inactive call. The source made the active and inactive calls. Calls come from the whole dose curve; as a rule, active = well fitted inhibition curve with a large enough effect; inconclusive = small, poorly fitted or top-dose-only effect; inactive = no such curve, though single readings can be large or run the other way.
% is set by controls: 0 for no effect and ±100 for the full control effect.

This test can be described thus: Primary qHTS for small molecule stabilizers of the endoplasmic reticulum resident proteome: Secreted ER Calcium Modulated Protein (SERCaMP) assay (AID 1508630). The settings on record: SH-SY5Y GLuc-SERCaMP (Gaussia luciferase released on ER calcium loss) secretion, thapsigargin, luminescence; series mostly up to 38.4 µM; activity change, negative = inhibition: at the top concentration. From the text: Assay Provider: Brandon K. Harvey Ph.D.
National Institute on Drug Abuse, National Institutes of Health, Baltimore, MD
Endoplasmic reticulum (ER) dysregulation is associated with human pathologies including neurodegenerative, cardiovascular, muscular, and diabetic conditions. Maintenance of ER calcium is critical for functions of the ER and its depletion can lead to loss of ER resident proteins, in a process termed exodosis. Therapeutic compounds capable of attenuating the redistribution of ER proteins under pathological conditions may slow or stop disease progression. To identify such compounds, we performed a quantitative high-throughput screen (qHTS) using the SERCaMP assay, which monitors secretion of ER resident proteins triggered by calcium depletion.
SERCaMP was initially developed as a reporter of ER calcium homeostasis using a Gaussia luciferase with a modified signal peptide and carboxy-terminus (GLuc-SERCaMP), modifications that confer secretion of the reporter in response to ER calcium depletion (Henderson et al., 2014). The assay was used to screen 9,501 compounds, including a collection of drugs approved by the FDA (US), EMA (EU), NHI (Japan), and HC (Canada) regulatory agencies (Huang et al., 2011). Since the SERCaMP reporter reflects the exodosis phenomenon (Trychta et al., 2018a), compounds identified in the screen have the potential to prevent exodosis by different mechanisms such as stabilizing ER calcium or augmenting ERS retrieval.
1. Henderson, M.J., Wires, E.S., Trychta, K.A., Richie, C.T., and Harvey, B.K. (2014). SERCaMP: a carboxy-terminal protein modification that enables monitoring of ER calcium homeostasis. Mol Biol Cell 25, 2828-2839.
2. Huang, R., Southall, N., Wang, Y., Yasgar, A., Shinn, P., Jadhav, A., Nguyen, D.T., and Austin, C.P. (2011). The NCGC pharmaceutical collection: a comprehensive resource of clinically approved drugs enabling repurposing and chemical genomics. Sci Transl Med 3, 80ps16.
3. Trychta, K.A., Back, S., Henderson, M.J., and Harvey, B.K. (2018a). KDEL Receptors Are Differentially Regulated to Maintain the ER Proteome under Calcium Deficiency. Cell Rep 25, 1829-1840 e1826.
SEQUENCE No. (1, 2, 3, etc.); […] (e.g., Cells, Incubation, Reagent, etc.); VALUE and DESCRIPTION.
1; Reagent; 5 uL; 1000 SH-SY5Y cells per wells
3; Compound; 23 nL; Control inhibitor / compound library
5; Reagent; 100 nM; Thapsigargin
7; Reagent; 1 uL; 0.5x coelenterazine
8; Detection; Luminescence; ViewLux imaging system
NOTES (numbers refer to sequence above)
1; SH-SY5Y human neuroblastoma cells stably expressing GLuc-SERCaMP (SH-SY5Y-GLuc-ASARTDL) cells were seeded in 1,536 well white tissue culture treated plates (Corning, Cat# 7464) in DMEM-high glucose-sodium pyruvate (ThermoFisher Scientific, Cat #10569) supplemented with 10% bovine growth serum (Hyclone), 10 U/ml penicillin (Gibco), 10 ug/ml streptomycin (Gibco), and 20 mM HEPES.
2; Assay plates were incubated for 5 hour at 37C in a humidified incubator containing 5% CO2.
3; qHTS libraries (23 nl, final concentrations of 1.53 uM, 7.67 uM, 38.3 uM) or controls (neutral control: DMSO, positive control: dantrolene) were added using a Kalypsis pin-tool Robotic System equipped with 1536 pinheads.
4; Cells were then incubated for 16 hours at 37C, 5% CO2.
5; Thapsigargin was added at 100 nM to deplete ER calcium stores.
6; Cells were incubated for 4 hour (37 °C, 5% CO2)
7; Gaussia luciferase in the medium was measured by adding 1 ul of 0.5x coelenterazine (final concentration 0.07x) prepared in Gaussia Luciferase Glow Assay Buffer (Pierce), without addition of the Cell Lysis Buffer Reagent.
8; Luminescence was measured using a ViewLux […] CCD imaging system (Perkin Elmer) equipped with clear filters. […] The same controls were also used for the calculation of the Z' factor, a measure of assay quality control, as previously described (Zhang et al., 1999). […]
(In general: qHTS replaces the single test concentration by a dilution series.)
`CCN(CC)CCOC(=O)C(C)(c1ccccc1)c1ccccc1`: the “activity change, negative = inhibition” value is -18.5%.
`OC(O)C(Cl)(Cl)Cl`: the “activity change, negative = inhibition” value is -16.5%.
Regarding `C[C@H]1C(=O)O[C@@H]2CCN3CC=C(COC(=O)[C@](C)(O)[C@]1(C)O)[C@H]23`, the “activity change, negative = inhibition” value is -0.468%.
Turning to `CCc1cc(OC)c(C[C@H](C)N)cc1OC`, the “activity change, negative = inhibition” value is -16.3% [at 76.3 µM].
In the case of `CCNc1nc(Cl)nc(NCC)n1`, the “activity change, negative = inhibition” value is -19.9%.
With `C[C@@H]1CN(C2CCC(C#N)(c3ccc(F)cc3)CC2)CC[C@]1(C(=O)O)c1ccccc1` (stereo not given in full), the “activity change, negative = inhibition” value is -22.4%.
Still for that read-out and setting: the result for `O=c1[nH]c2cc(Cl)ccc2n1C1CCNCC1` reads -7.56%; that for `CCS(=O)(=O)C(C)(C)S(=O)(=O)CC`, -20%; that for `C[C@H](N)[C@H](O)c1ccc(O)c(O)c1`, -37.5%.
Turning to `Cc1nnc2n1-c1sc(CCc3ccc(CC(C)C)cc3)cc1C(c1ccccc1Cl)=NC2C` (stereo not given), the “activity change, negative = inhibition” value was -25.9%.
Regarding `CC(C)(C)OC(=O)c1ncn2c1[C@@H]1CCCN1C(=O)c1c(Br)cccc1-2`, the “activity change, negative = inhibition” value is -17.8%.
`Cc1nc2ccccc2c(=O)n1-c1ccccc1Cl`: the “activity change, negative = inhibition” value is -0.162% [at 76.3 µM].
As to `CCOC(=O)c1ncn2c1CN(C)C(=O)c1c(I)cccc1-2`, the “activity change, negative = inhibition” value is 17.7%.
`CC(C)[N+](C)(CCC(C(N)=O)(c1ccccc1)c1ccccc1)C(C)C`: the “activity change, negative = inhibition” value is 8.92%.
On the same count and under the same terms, the result for `CC[C@]1(O)CC[C@H]2[C@@H]3CCC4=CCCC[C@@H]4[C@H]3CC[C@@]21C` reads 7.81%.
Take `COc1ccc(C(=O)N2CCCC2=O)cc1`: the outcome was inactive.
Take `O=C(O)CCCCCCNC1c2ccccc2CCc2ccccc21`: the “activity change, negative = inhibition” value was -17.9%.
As to `CCOC(=O)c1cncn1C(C)c1ccccc1` (stereo not given), the “activity change, negative = inhibition” value was 13.3%.
For the compound `CCC1(CC)C(=O)NC(=O)NC1=O`, the “activity change, negative = inhibition” value is -6.03%.
For `CN1C(=O)CN=C(c2ccccc2)c2cc(Cl)ccc21`, the “activity change, negative = inhibition” value was 17.2%.
As to `CCCC(C)C1(CC)C(=O)N=C(S)NC1=O` (stereo not given), the “activity change, negative = inhibition” value was -20%.
Consider `CN1C[C@@H](NS(=O)(=O)N(C)C)C[C@@H]2c3cccc4c3c(cn4C)C[C@H]21`, for which the “activity change, negative = inhibition” value is -9.24%.
On the same count and under the same terms, as for `C[N+](C)(C)CCOC(=O)C(O)(c1ccccc1)c1ccccc1`, the figure is -11.6%.
For `COc1cc(N)c(Cl)cc1C(=O)NC1CN2CCC1CC2` (stereo not given), the result was inactive.
Regarding `CC1COC2(c3ccccc3Cl)c3cc(Cl)ccc3NC(=O)CN12` (stereo not given), the “activity change, negative = inhibition” value is -27.2%.
Turning to `C[C@H]1CNCCc2ccc(Cl)cc21`, the “activity change, negative = inhibition” value was 11.3%.
Same read-out and setting: the result for `c1ccc2nc(N3CCNCC3)ccc2c1` reads -16.2%.
With `C[C@@H]1O[C@@H](O[C@@H]2C=C3CC[C@@H]4[C@H](CC[C@]5(C)[C@@H](c6ccc(=O)oc6)CC[C@]45O)[C@@]3(C)CC2)[C@H](O)[C@H](O)[C@H]1O`, the “activity change, negative = inhibition” value was 41.3%.
As for `CC(C)=C[C@@H]1[C@@H](C(=O)OCc2coc(Cc3ccccc3)c2)C1(C)C`, the “activity change, negative = inhibition” value is -8.37%.
As to `C[N+]1(C)[C@@H]2CC[C@H]1CC(OC(=O)C(CO)c1ccccc1)C2` (stereo not given in full), the “activity change, negative = inhibition” value was 10.3%.
Regarding `C[C@@H]1CC[C@H]2[C@@H](C)C(=O)O[C@@H]3O[C@@]4(C)CC[C@@H]1[C@]32OO4`, the outcome was inactive.
Same read-out and setting: as for `CC(C)NCC(O)c1ccc(N)c(C#N)c1` (stereo not given), the entry is “inactive”.
Turning to `CN1C(=O)CN=C(c2ccccc2)c2cc([N+](=O)[O-])ccc21`, the “activity change, negative = inhibition” value is 1.35%.
`O=C(CCCCl)c1ccc(F)cc1`: the “activity change, negative = inhibition” value is -16%.
As for `Nc1ccc(N)cc1`, the “activity change, negative = inhibition” value was -34.8%.
On the same count and under the same terms, the result for `CC(Cc1ccccc1)NCCCCl` (stereo not given) reads 22.6%; that for `NC(=O)CN1CCCC1=O`, -7.23%; that for `Cc1nnc2n1-c1sc(CCC(=O)N3CCOCC3)cc1C(c1ccccc1Cl)=NC2`, 5.37%.
Take `O=C(NC(=O)c1c(F)cccc1F)Nc1cc(Cl)c(OC(F)(F)C(F)C(F)(F)F)cc1Cl` (stereo not given): the “activity change, negative = inhibition” value was -11.3%.
Still for that read-out and setting: the result for `CCCCCCCCC(=O)NCc1ccc(O)c(OC)c1` reads 150%.
